Measurements: PubChem BioAssay (NCI)
About 83,000 compounds went through this panel and 20% of them were active in at least one assay; those are over-represented in the sample as a whole.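 Values shown are percent growth following 48 h exposure of cells in 96-well plates to a single concentration of compound; below 10 was considered active.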 A number with no mark means an inactive call. Activity calls are given as the source filed them.

Experiments:
Assay in all cases: NCI-60 one-dose screen, 48 h (100 = growth as untreated, 0 = no growth, -100 = all killed)
Conditions in all cases: 10 µM unless noted
SR leukemia = system: SR leukemia
RPMI-8226 leukemia = system: RPMI-8226 leukemia
OVCAR-8 ovarian = system: OVCAR-8 ovarian
OVCAR-5 ovarian = system: OVCAR-5 ovarian
OVCAR-4 ovarian = system: OVCAR-4 ovarian
SK-OV-3 ovarian = system: SK-OV-3 ovarian
IGROV1 ovarian = system: IGROV1 ovarian
OVCAR-3 ovarian = system: OVCAR-3 ovarian
HS 578T breast = system: HS 578T breast
NCI/ADR-RES ovarian = system: NCI/ADR-RES ovarian
T-47D breast = system: T-47D breast
BT-549 breast = system: BT-549 breast
MDA-MB-435 melanoma = system: MDA-MB-435 melanoma
SW-620 colon = system: SW-620 colon
HCT-116 colon = system: HCT-116 colon
HCC-2998 colon = system: HCC-2998 colon
KM12 colon = system: KM12 colon
MCF7 breast = system: MCF7 breast

| Compound | growth (SR leukemia) | growth (RPMI-8226 leukemia) | growth (OVCAR-8 ovarian) | growth (OVCAR-5 ovarian) | growth (OVCAR-4 ovarian) | growth (SK-OV-3 ovarian) | growth (IGROV1 ovarian) | growth (OVCAR-3 ovarian) | growth (HS 578T breast) | growth (NCI/ADR-RES ovarian) | growth (T-47D breast) | growth (BT-549 breast) | growth (MDA-MB-435 melanoma) | growth (SW-620 colon) | growth (HCT-116 colon) | growth (HCC-2998 colon) | growth (KM12 colon) | growth (MCF7 breast) |
| --- | --- | --- | --- | --- | --- | --- | --- | --- | --- | --- | --- | --- | --- | --- | --- | --- | --- | --- |
| COc1ccc2c(c1OC)CO[C@@H]2[C@H]1c2c(cc3c(c2OC)OCO3)CCN1S(=O)(=O)c1cn(C)cn1 | 23.7% | 16.5% | 20.4% | 35.1% | 51.5% | 22.2% | 24.7% | -35.3% (active) | 15.5% | 3.64% (active) | 33.4% | 38.2% | -27.3% (active) | 25.4% | 14.4% | 11.7% | 11.3% |  |
| CC(C)Cn1cnc2c(=O)[nH]c(N)nc21 | 90.3% | 104% | 97% | 110% | 103% | 78% | 104% | 109% | 106% | 105% | 85.3% | 98.5% | 109% | 106% | 101% | 104% | 106% | 86.7% |
| Oc1c(I)cc(I)cc1CNCc1ccccn1 | 22.1% | 30.9% | 13.8% | 61.9% | 22.8% | 28% | 24.4% | 20.3% | 57.9% | 10.3% | 14.8% | 36.7% | 46.8% | 33.2% | 26.4% | 49.3% |  |  |
| Cc1[nH]c(C(=O)Nc2ccc(C(=O)N3CCN(c4cc5c(cc4F)c(=O)c(C(=O)O)cn5C4CC4)CC3)cc2OC(C)C)c(Cl)c1Cl | 45.9% | 34.2% | 78.2% | 95.1% | 94.5% | 110% | 49.5% | 85.8% | 87.2% | 78.4% | 84% | 75.7% | 88.5% | 96.3% | 38.1% | 96.4% | 80.4% |  |
| O=C(CSc1nc2sc3c(c2c(=O)n1-c1ccccc1)CCCCC3)N/N=C/c1cccc([N+](=O)[O-])c1 | 38.3% | 73.4% | 16.3% | 78% | -6.2% (active) | 80.4% | 71.1% | 10.9% | -1.34% (active) | 44% | 64.1% | 38.1% | 72.9% | 52.4% | 4.84% (active) | 98% | 47.6% | 45.9% |
| COC1=CC(c2ccc[nH]2)=N/C1=C\c1[nH]c(C)c(CC(=O)OCc2ccccc2)c1CCC(=O)OCc1ccccc1 | -36.2% (active) | -50.8% (active) | -18.9% (active) | -17.1% (active) | 13.6% | -13.6% (active) | 12.6% | -86.8% (active) | -18.9% (active) | -26.4% (active) | -3.22% (active) | -31.6% (active) | -49.2% (active) | -30.9% (active) | -68.9% (active) | -3.69% (active) | -38.9% (active) |  |
| CN(C)CC(C)(C)C(=O)/C=C/c1ccccc1 | -16.5% [25 µM] (active) | -23.4% [25 µM] (active) | -47.1% [25 µM] (active) | -12% [25 µM] (active) | -19.5% [25 µM] (active) | -20.1% [25 µM] (active) | -16.7% [25 µM] (active) | -18.5% [25 µM] (active) | -2.87% [25 µM] (active) | -9% [25 µM] (active) | -30.8% [25 µM] (active) | -65% [25 µM] (active) | -35.9% [25 µM] (active) | -59.1% [25 µM] (active) | -87.1% [25 µM] (active) | -75.7% [25 µM] (active) | -22.8% [25 µM] (active) |  |
| CCOC(=O)c1cc2c(n1C)-c1nc(NC(C)=O)sc1CCC2 | 72.6% | 79% | 71.2% | 117% | 80.4% | 76.1% | 69.2% | 85.7% | 60.5% | 85.1% | 51.8% | 71.8% | 98.5% | 93.3% | 75.4% | 113% | 87.7% |  |
| CC(=O)n1nc(C(=O)OC(C)(C)c2ccccc2)c2ccccc21 | 95.3% | 102% | 95.4% | 80.7% | 93% | 88.2% | 96.7% | 101% | 100% | 89.5% | 86.3% | 99.6% | 92.1% | 103% | 94.8% | 98.2% |  |  |
| CCOC(=O)c1c(NC(=O)c2cccc(C(F)(F)F)c2)sc2c(CN(C)C)c(O)ccc12 | -2.46% (active) | -17.3% (active) | 82.1% | 89.5% | 91.1% | 101% | 83.1% | 98.5% | 89.8% | 79% | 70.3% | 96.3% | -22.6% (active) | -6.39% (active) | 33.7% | -64.2% (active) | 79.4% |  |
| c1ccc([P+](c2ccccc2)(c2ccccc2)c2ccc3c4ccc([P+](c5ccccc5)(c5ccccc5)c5ccccc5)c5cccc(c6cccc2c63)c54)cc1 | 14.7% | -8.35% (active) | 14.2% | 24.3% | 23.6% | -7.17% (active) | 6.28% (active) | 19.3% | 15.8% | 72% | 23.6% | -1.26% (active) | 3.29% (active) | 10% | 8.67% (active) | 17.9% | -9.19% (active) | 16.1% |
| N#Cc1nc(-c2ccc(F)cc2)oc1S(=O)(=O)N1CCOCC1 | -5.89% (active) | 41.2% | 63.1% | 101% | 60.9% | 99.4% | 78.3% | -88.4% (active) | 123% | 91.1% | -6.45% (active) | 98.5% | 79.8% | -77.9% (active) | -18.4% (active) | 106% | 102% |  |
| COc1ccc(-c2cc(-c3cc(OC)c(OC)c(OC)c3)c(C#N)c(=O)n2CCCCC(=O)NO)cc1 | 13.3% | 35.9% | 42.4% | 76.6% | 67% | 87.1% | 60.2% | 62.1% | 45% | 38.8% | 50.7% | 92.7% | 37.7% | 47.9% | 25.1% | 87.5% | 73.1% |  |
| Nc1ncnc2c1N=C(c1ccc(Br)cc1)CC(c1cccc(Nc3ccnc4cc(C(F)(F)F)ccc34)c1)N2 (stereo not drawn) | 22.1% | 12.7% | 69.9% | 88.7% | 76.8% | 45.7% | 65.7% | 83.9% | 65% | 66.9% | 68.6% | 105% | 38.3% | 64.1% | 32.8% | 67.2% | 60.2% |  |
| O=C(c1ccncc1)N1N=C(c2ccc(Cl)cc2)C[C@H]1c1cn(-c2ccccc2)nc1-c1ccccc1 | 91.1% | 105% | 74.6% | 105% | 82.6% | 83.4% | 99.4% | 94.7% | 87.2% | 87% | 87.6% | 92.5% | 89.3% | 101% | 73.5% | 92.2% | 86.1% | 74.8% |
| C=C1CC[C@@H]2[C@](C)(COC(C)=O)[C@H](OC(C)=O)CC[C@@]2(C)[C@@H]1CC(Nc1ccc(S(=O)(=O)Nc2ncccn2)cc1)C1=CCOC1=O (stereo partly drawn) | -4.43% (active) | -12.7% (active) | 3.81% (active) | -1.98% (active) | 42.7% | 84.7% | 7.21% (active) | -80.6% (active) | 51.2% | 16.1% | 42.3% | -32% (active) | -14.8% (active) | -70% (active) | -55% (active) | 32% | -13.2% (active) | -19.6% (active) |
| CCOC(=O)NC(C)C | 112% | 113% | 103% | 90.5% | 107% | 117% | 91.2% | 112% | 111% | 93.5% | 100% | 116% | 111% | 111% | 98.4% | 103% | 112% | 106% |
